Activity calls are given as the source filed them.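 How the source made its calls: active means compounds blocking 15-hLO-2 with IC50 at or below the top tested dose, none here; inactive means the rest.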

Polyunsaturated fatty acid lipoxygenase ALOX15B (Homo sapiens), sequence (O15296 whole entry, looked up): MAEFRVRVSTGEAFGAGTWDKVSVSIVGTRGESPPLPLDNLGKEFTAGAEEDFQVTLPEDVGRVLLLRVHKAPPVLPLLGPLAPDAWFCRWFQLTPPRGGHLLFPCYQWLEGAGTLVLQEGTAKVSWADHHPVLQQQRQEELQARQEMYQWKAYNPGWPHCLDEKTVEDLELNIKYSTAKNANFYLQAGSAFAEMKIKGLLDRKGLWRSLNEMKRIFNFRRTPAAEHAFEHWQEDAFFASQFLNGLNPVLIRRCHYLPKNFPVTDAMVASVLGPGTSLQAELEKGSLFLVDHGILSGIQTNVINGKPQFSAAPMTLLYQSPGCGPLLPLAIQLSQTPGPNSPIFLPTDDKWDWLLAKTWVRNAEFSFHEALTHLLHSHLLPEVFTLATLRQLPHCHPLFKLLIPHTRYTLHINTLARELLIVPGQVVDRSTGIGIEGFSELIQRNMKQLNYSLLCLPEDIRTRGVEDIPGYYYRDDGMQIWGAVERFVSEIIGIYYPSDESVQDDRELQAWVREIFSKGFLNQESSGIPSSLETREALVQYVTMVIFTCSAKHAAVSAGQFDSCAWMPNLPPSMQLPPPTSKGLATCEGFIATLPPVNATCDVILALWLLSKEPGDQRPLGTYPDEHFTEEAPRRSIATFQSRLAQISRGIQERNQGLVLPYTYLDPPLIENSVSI

This test concerns the target Polyunsaturated fatty acid lipoxygenase ALOX15B (Homo sapiens) (UniProt O15296). The test can be described thus: Cuvette-Based Assay fo Inhibitors of 15-hLO-2 (15-human lipoxygenase 2). The settings on record: purified 15hLO-2, arachidonic acid, UV 234 nm cuvette. How it is done: Human lipoxygenase 15hLO-2 is a member of the closely related lipoxygenase family of enzymes which catalyze the site-specific oxidation of arachidonic acid to various hormone precursor molecules and as such is a candidate for drug development in a variety of disease areas, such as cancer and inflammation. Inhibition of 15hLO-2 activity was screened by utilizing arachidonic acid as a substrate. The extent of hydroperoxide product formation was measured by a secondary chromogenic reaction in which xylenol orange (XO, Sigma-Aldrich, cat. number 39,818-7) reacts with the ferric ions produced from the reaction between the hydroperoxide and ferrous ions. The Fe(III)-XO complex is characterized with red-shifted absorbance at 560 nm. A purified preparation of human 15hLO-2 was supplied by Professor Ted Holman, University of California, Santa Cruz. This assay is includes some confirmation and follow-up compounds for related primary screening assay AID 881. Assay Provider: Holman, T.R., University of California, Santa Cruz Screening Center PI: Austin, Christopher P. Screening Center: NIH Chemical Genomics Center
For control experiments, 2 mL of substrate buffer (7 uM arachidonic acid / 25 mM HEPES / 0.01% (v/v) Triton X-100, pH 7.5) was aliquoted in a cuvette with a magnetic stir bar. After equilibrium was ensured, an aliquot of inhibitor solvent was added (DMSO or MeOH), and equilibrium was once again assured. The reaction was started by adding enzyme to the cuvette and the reaction was followed until completed. The inhibition experiments were performed as above, except the actual inhibitory compound was added instead of vehicle. To achieve an IC50, typically 5 concentrations of the inhibitor were studied. If the inhibitor concentration was constant, then five different reaction volumes were used. Step \ Parameter \ Value \ Description 1; UV-Vis; 234 nm; Equilibration 2; Reagent; 2 mL; Substrate buffer 3; UV-Vis; 234 nm; Equilibration 4; Reagent; varies; Compound 5; UV-Vis; 234 nm; Equilibration 6; Reagent; 50-200 nM; Enzyme 15hLO-2 7; UV-Vis; 234 nm; Enzymatic reaction Step \ Notes 1. Blank cuvette to air. 2. 7 uM AA, 25 mM HEPES, 0.01% Triton X-100, pH 7.5. 3. No change in absorbance ensured. 4. Compound vehicle or compound in various concentrations depending on potency. 5. No change in absorbance ensured. 6. Enzyme concentration to achieve reaction rate between 0.02 and 0.04 AU/s. 7. Enzymatic reaction visualized until completion.
`O=C(OCC#CCSc1nnc(-c2cccc3ccccc23)o1)c1ccc(F)cc1`: the outcome was inactive.

With `O=C(OCC#CCSc1nnc(-c2cccc3ccccc23)o1)c1cccs1`, the call was inactive.

With `O=C1c2ccccc2NC(c2ccc(-c3cccc(Cl)c3)o2)N1O` (configuration not stated), the compound was called inactive.

For `CC(=O)N1CCN(c2ccc(NCc3ccc4c(c3)OCO4)cc2)CC1`, the outcome was inactive.

Turning to `CC(C)Nc1oc(-c2cccc3ccccc23)nc1C#N`, the compound was classed as inactive.

`O=C(OCC#CCSc1nnc(-c2cccc3ccccc23)o1)c1cc2ccccc2o1`: the compound was called inactive.

For the compound `COc1cccc(CNc2ccc(N3CCCCC3)cc2)c1OC`, the compound was classed as inactive.

(Values after PubChem BioAssay AID2702 (National Center for Advancing Translational Sciences (NCATS), 2010).)
